PubChem BioAssay (Tox21)
Inconclusive results are not listed. Calls of active or inactive are those of the source. Unless noted, calls follow the shape of the full dose curve.

What was measured:
[1] = target: Gonadotropin-releasing hormone receptor (Homo sapiens) (UniProt P30968); experiment: Human gonadotropin-releasing hormone receptor (GnRHR) small molecule agonists, calcium flux assay in GnRHR-HEK293 cells (AID 1920063); also: nearly all actives have a fitted effect of over 35% in size
Method in brief: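 GnRHR-HEK293, 1500 cells/well, 18 h 37 C/5% CO2; Ca dye 1 h 37 C; cpd pinned (DMSO), agonist mode; kinetic FL 480/540, 3 min, 1 s reads; 15 conc, n=3.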

[2] = G protein-coupled receptor (GPCR) small molecule agonists, calcium flux assay: HEK293 wild type cell line counter screen (AID 1920065)
Method in brief: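 Kinetic fluorescence at Ex/Em 480/540, recorded every second over 3 min, served as the read-out after compound addition. Each compound was tested at 15 concentrations in triplicate on cells pre-loaded with calcium dye for 1 h.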

[3] = p53 small molecule agonists, cell-based qHTS assay with human liver microsomes: qHTS cell viability counter screen (AID 1963579); also: nearly all actives have a fitted effect of over 45% in size
Method in brief: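 Cytotoxicity counter screen: p53RE-bla, 4,000 cells/well; 5 h settle, 37 C/5% CO2; cpd + HLM 0.5 mg/mL + NADPH 0.5 mg/mL (final); 16 h, 37 C; CellTiter-Glo, 30 min RT, luminescence.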

[4] = p53 small molecule agonists, cell-based qHTS assay with rat liver microsomes: qHTS cell viability counter screen (AID 1963580); also: nearly all actives have a fitted effect of over 45% in size
Method in brief: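 Viability is assessed in parallel with the p53 reporter read: HCT-116 p53RE-bla cells receive compounds plus rat microsomes and NADPH (0.5 mg/mL final apiece), incubate 16 h at 37 C, and then CellTiter-Glo luminescence is recorded.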

[5] = p53 small molecule agonists, cell-based qHTS assay: qHTS cell viability counter screen (AID 1963581); also: nearly all actives have a fitted effect of over 45% in size
Method in brief: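 HCT-116 p53RE-bla cells, 4,000/well, plated 5 h before compound pin transfer; 16 h at 37 C; bla substrate 2 h RT; then CellTiter-Glo, 30 min RT, luminescence.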

[6] = target: 5-hydroxytryptamine receptor 2A (Homo sapiens) (UniProt P28223); experiment: 5-hydroxytryptamine receptor 2A (HTR2A) small molecule agonists, cell-based qHTS assay (AID 1963587); also: nearly all actives have a fitted effect of over 30% in size
Method in brief: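 CHO cells stably expressing human HTR2A, plated 18 h, loaded with calcium dye 1 h at 37 C. Agonist mode: compounds added and intracellular calcium fluorescence recorded kinetically for 2 min at 1 sec intervals.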

[7] = target: Muscarinic acetylcholine receptor M1 (Homo sapiens) (UniProt P11229); experiment: Cholinergic receptor muscarinic 1 (CHRM1) small molecule antagonists, cell-based qHTS assay (AID 1963588); also: nearly all actives have a fitted effect of over 40% in size
Method in brief: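 CHRM1-CHO calcium-flux assay, antagonist mode. Cells were seeded 18 h, dye-loaded 1 h at 37 C and given compound for 5 min at RT, then acetylcholine was added at 50nM. FDSS fluorescence was read 3 min; 15 concentrations, three runs.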

[8] = target: Muscarinic acetylcholine receptor M1 (Homo sapiens) (UniProt P11229); experiment: Cholinergic receptor muscarinic 1 (CHRM1) small molecule agonists, cell-based qHTS assay (AID 1963589); also: nearly all actives have a fitted effect of over 35% in size
Method in brief: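 Human M1 in stable CHO line; 18 h plating, 1 h dye load 37 C; cpd added (agonist mode); Ca2+ fluorescence kinetic read, 1 s intervals; 15 conc, 3 runs.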

[9] = cAMP Responsive Elements (CRE) small molecule agonists, cell-based qHTS assay (AID 1963590)
Method in brief: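 HEK 293T CRE-bla, 2,000 cells/well, 18 h preincubation 37 C/5% CO2; cpds (DMSO) pinned, 3 h; LiveBLAzer B/G FRET substrate, 2 h RT.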

[10] = cAMP Responsive Elements (CRE) small molecule antagonists, cell-based qHTS assay (AID 1963591; active = well fitted inhibition curve with a large enough effect in the signal ratio in the repeat runs, not every such curve was filed as active; the % refers to the signal ratio)
Method in brief: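 Beta-lactamase reporter read by FRET substrate (LiveBLAzer B/G) after 2 h at room temperature. CRE-bla HEK293T cells had received compound plus 0.25 uM (final) NKH477 for 3 h at 37 °C.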

[11] = target: Beta-2 adrenergic receptor (Homo sapiens) (UniProt P07550); experiment: Adrenergic beta2 receptor (ADRB2) small molecule antagonists, cell-based qHTS assay (AID 1963592); also: series mostly up to about 92 µM; nearly all actives have a fitted effect of over 50% in size
Method in brief: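 Cells (CHO, stable ADRB2 overexpression) incubated 18-20hr at 37C; compounds added from DMSO; agonist mix (1nM isoproterenol, 100uM IBMX, 25uM Ro-20-1724) added; 0.5hr RT; d2-cAMP and anti-cAMP-cryptate added; 1hr RT; 665/615 nm read.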

[12] = target: Beta-2 adrenergic receptor (Homo sapiens) (UniProt P07550); experiment: Adrenergic beta2 receptor (ADRB2) small molecule agonists, cell-based qHTS assay (AID 1963593);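 also: CHO cells stably overexpressing human ADRB2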
Method in brief: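 CHO cells stably over-expressing ADRB2 were plated overnight at 37C, then dosed with compounds plus a stimulation mix containing 100uM IBMX and 25uM Ro-20-1724 for 0.5hr at room temperature. cAMP was measured by HTRF competition, 1hr.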

[13] = target: D(2) dopamine receptor (Homo sapiens) (UniProt P14416); experiment: Dopamine D2 receptor (DRD2) small molecule agonists, cell-based qHTS assay (AID 1963594); also: nearly all actives have a fitted effect of over 35% in size
Method in brief: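 HEK293 cells stably expressing human DRD2, pre-treated with PDE inhibitor Ro20-1724 (0.1 mM final) and compound 10 min at room temperature, then stimulated with NKH477 (200nM […]) for 30 min. cAMP read by HTRF (665/620 nm).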

[14] = target: D(2) dopamine receptor (Homo sapiens) (UniProt P14416); experiment: Dopamine D2 receptor (DRD2) small molecule antagonists, cell-based qHTS assay (AID 1963595; active = well fitted inhibition curve with a large enough effect in the signal ratio in the repeat runs, with a control signal flat; the % refers to the signal ratio)
Method in brief: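 HTRF cAMP read-out at 665 and 620 nm emission (340 nm excitation). Antagonist mode: compounds were tested against 12 nM quinpirole in DRD2-HEK293 cells, with 200 nM NKH477 raising cAMP and 0.1 mM Ro20-1724 blocking its breakdown.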

[15] = target: KiSS-1 receptor (Homo sapiens) (UniProt Q969F8); experiment: Human kisspeptin (KISS1R) small molecule agonists, calcium flux assay in KISS1R-HEK293 cells (AID 1920064; active = well fitted activation curve with a large enough effect in the repeat runs)
Method in brief: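 Stable human KISS1R HEK293 line; 18 h plating, 37 C/5% CO2; calcium dye 1 h 37 C; compound pin transfer; kinetic fluorescence Ex/Em 480/540, 3 min.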

[16] = p53 small molecule agonists, cell-based qHTS assay with rat liver microsomes (AID 1963578)
Method in brief: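 Cells carrying a p53 response element–beta-lactamase reporter were plated and rested 5 h, then dosed with compound in DMSO plus rat liver microsomes and NADPH, each at 0.5 mg/mL final. After 16 h at 37 C, LiveBLAzer substrate was added for 2 h.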

[17] = p53 small molecule agonists, cell-based qHTS assay (AID 1963582; active = well fitted activation curve with a large enough effect in the signal ratio in the repeat runs, not every such curve was filed as active; the % refers to the signal ratio)
Method in brief: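 Reporter line: p53RE-bla. Pre-incubation 5 h, 37 C, 5% CO2; compound (DMSO, pin tool) 16 h, 37 C; B/G FRET substrate 2 h RT; fluorescence intensity read.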

[18] = target: 5-hydroxytryptamine receptor 2A (Homo sapiens) (UniProt P28223); experiment: 5-hydroxytryptamine receptor 2A (HTR2A) small molecule antagonists, cell-based qHTS assay (AID 1963586); also: nearly all actives have a fitted effect of over 45% in size
Method in brief: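 Antagonist-mode intracellular calcium assay: DOI (4 nM) added after 5 min compound pre-incubation at room temperature to dye-loaded HTR2A-CHO cells. Fluorescence followed for 3 min, sampled every second.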

[19] = p53 small molecule agonists, cell-based qHTS assay with human liver microsomes (AID 1963577)
Method in brief: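 Fluorescence of the beta-lactamase reporter in p53RE-bla cells, detected with LiveBLAzer substrate (2 h, room temperature, dark), served as the read-out after 16 h compound exposure at 37 C with human liver microsomes and NADPH, each 0.5 mg/mL final.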

[20] = Nuclear factor erythroid 2-related factor 2/antioxidant responsive element (Nrf2/ARE) small molecule agonists: luciferase reporter gene qHTS assay in human keratinocytes (AID 1919969); also: nearly all actives have a fitted effect of over 35% in size

Measured: Potency

KiSS-1 receptor (Homo sapiens), sequence (Q969F8 whole entry, looked up): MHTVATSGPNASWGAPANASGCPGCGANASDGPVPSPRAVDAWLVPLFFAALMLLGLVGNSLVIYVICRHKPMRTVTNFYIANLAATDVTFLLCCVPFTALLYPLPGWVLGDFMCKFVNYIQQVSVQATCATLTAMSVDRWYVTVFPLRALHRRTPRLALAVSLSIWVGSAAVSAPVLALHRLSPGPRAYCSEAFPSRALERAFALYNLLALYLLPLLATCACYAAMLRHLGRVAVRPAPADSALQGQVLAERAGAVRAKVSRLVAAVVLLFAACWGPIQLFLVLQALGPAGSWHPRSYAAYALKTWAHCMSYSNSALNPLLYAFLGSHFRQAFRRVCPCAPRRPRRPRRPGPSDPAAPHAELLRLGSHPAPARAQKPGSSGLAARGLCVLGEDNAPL
5-hydroxytryptamine receptor 2A (Homo sapiens), sequence (P28223 whole entry, looked up): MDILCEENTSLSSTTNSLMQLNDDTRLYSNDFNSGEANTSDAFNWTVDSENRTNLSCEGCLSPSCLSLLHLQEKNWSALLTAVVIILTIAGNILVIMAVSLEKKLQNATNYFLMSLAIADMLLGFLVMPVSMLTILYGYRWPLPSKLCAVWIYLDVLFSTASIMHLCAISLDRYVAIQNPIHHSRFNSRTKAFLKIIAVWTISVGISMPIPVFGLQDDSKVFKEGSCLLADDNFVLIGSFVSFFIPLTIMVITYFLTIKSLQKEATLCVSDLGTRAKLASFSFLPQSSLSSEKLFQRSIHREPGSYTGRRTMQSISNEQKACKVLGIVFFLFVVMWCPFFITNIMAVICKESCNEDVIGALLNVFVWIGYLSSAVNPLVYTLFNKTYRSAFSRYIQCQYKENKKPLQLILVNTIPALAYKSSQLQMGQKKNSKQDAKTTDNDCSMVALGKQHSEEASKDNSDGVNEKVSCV
Muscarinic acetylcholine receptor M1 (Homo sapiens), sequence (P11229 whole entry, looked up): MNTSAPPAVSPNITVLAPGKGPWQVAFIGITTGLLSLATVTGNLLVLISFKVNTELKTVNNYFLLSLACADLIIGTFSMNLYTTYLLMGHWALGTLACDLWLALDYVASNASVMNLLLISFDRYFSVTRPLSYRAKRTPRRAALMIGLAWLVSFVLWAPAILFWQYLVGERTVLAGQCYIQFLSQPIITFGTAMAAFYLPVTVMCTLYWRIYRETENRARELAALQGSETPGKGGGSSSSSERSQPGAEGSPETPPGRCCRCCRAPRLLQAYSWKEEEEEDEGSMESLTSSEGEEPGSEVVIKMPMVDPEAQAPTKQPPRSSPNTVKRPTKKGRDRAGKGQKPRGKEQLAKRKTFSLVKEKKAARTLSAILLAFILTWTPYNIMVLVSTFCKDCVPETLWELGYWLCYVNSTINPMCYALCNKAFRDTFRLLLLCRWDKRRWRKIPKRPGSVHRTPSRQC
Gonadotropin-releasing hormone receptor (Homo sapiens), sequence (P30968 whole entry, looked up): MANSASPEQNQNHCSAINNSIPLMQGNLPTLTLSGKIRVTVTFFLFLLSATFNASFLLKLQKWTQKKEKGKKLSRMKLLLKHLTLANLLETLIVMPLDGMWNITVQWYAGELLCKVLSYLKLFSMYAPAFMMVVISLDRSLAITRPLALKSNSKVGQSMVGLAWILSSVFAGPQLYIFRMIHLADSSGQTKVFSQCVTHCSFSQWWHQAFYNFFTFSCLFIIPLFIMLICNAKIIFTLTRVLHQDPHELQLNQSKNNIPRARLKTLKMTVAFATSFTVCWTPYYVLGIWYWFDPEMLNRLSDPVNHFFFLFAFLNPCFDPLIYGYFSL
Beta-2 adrenergic receptor (Homo sapiens), sequence (P07550 whole entry, looked up): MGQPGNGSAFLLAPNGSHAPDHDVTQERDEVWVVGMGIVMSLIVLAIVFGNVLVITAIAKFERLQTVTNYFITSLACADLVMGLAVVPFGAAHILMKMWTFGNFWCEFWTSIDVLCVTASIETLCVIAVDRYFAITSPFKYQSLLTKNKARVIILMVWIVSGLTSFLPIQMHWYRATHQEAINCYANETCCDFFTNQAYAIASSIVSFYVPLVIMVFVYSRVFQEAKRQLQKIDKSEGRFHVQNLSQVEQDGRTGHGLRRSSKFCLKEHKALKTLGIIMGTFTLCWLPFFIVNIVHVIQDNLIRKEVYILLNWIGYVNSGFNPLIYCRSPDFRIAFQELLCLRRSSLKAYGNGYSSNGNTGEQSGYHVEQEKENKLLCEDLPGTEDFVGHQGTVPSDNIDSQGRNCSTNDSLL
D(2) dopamine receptor (Homo sapiens), sequence (P14416 whole entry, looked up): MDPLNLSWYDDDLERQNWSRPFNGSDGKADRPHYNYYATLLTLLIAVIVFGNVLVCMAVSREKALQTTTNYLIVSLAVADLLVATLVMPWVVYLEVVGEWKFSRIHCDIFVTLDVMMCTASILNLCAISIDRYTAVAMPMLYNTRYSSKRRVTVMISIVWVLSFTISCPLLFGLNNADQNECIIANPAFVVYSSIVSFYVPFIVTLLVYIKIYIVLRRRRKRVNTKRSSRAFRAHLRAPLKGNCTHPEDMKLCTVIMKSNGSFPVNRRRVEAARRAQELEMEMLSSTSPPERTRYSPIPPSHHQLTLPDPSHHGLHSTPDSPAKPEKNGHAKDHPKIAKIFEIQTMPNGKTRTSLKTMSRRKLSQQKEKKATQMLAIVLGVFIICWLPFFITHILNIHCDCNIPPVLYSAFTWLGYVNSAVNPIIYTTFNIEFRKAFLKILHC

O=C1NS(=O)(=O)c2ccccc21
inactive: [1] | [2] | [3] | [4] | [5] | [6] | [7] | [8] | [9] | [10] | [11] | [12] | [13] | [14]

COC(=O)C1CCC(C(=O)OC)CC1 (stereo unspecified)
inactive: [1] | [15] | [2] | [16] | [3] | [4] | [5] | [17] | [18] | [6] | [7] | [9] | [10] | [11] | [12] | [13] | [14]

Clc1ccc(Cl)c(Cl)c1Cl
inactive: [2] | [19] | [16] | [3] | [4] | [5] | [17] | [18] | [6] | [8] | [9] | [11] | [13] | [14]

O=C(O)c1cccnc1
inactive: [1] | [15] | [2] | [9] | [10] | [11] | [12] | [13]

COc1ccc(O)cc1
inactive: [15] | [2] | [19] | [16] | [3] | [4] | [5] | [17] | [18] | [6] | [7] | [8] | [9] | [10] | [11] | [12] | [13] | [14]

O=NO
inactive: [15] | [3] | [4] | [5] | [18] | [7] | [8] | [9] | [10] | [11] | [13] | [14]

COc1cc(OC)c(C(=O)CCCN2CCCC2)c(OC)c1
inactive: [20] | [1] | [15] | [2] | [19] | [16] | [3] | [4] | [5] | [17] | [9] | [10] | [11] | [12] | [13] | [14]

C=CCOC(=O)c1ccccc1C(=O)OCC=C
inactive: [20] | [1] | [15] | [2] | [19] | [3] | [4] | [18] | [6] | [7] | [8] | [9] | [10] | [11] | [12] | [13] | [14]
